This assay relates to PPARg:RXRa DBDmut IVT, anti-RXR (DBD mutation: RXRa K156A/R161A, NR concentration 270 nM, RXRa partner concentration 90 nM). In words: PBM binding z-score (relative to random genomic background probes); higher = stronger binding; sequences stand for … in GC…GCGATTGACAGCGTAGAATGAAGG
The method, boiled down: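 Antibodies against each partner of ligand-free nuclear receptor dimers (one per run) detected binding on custom Agilent 4×180K protein-binding microarrays after 1 h incubation. The double-stranded probes had 34-nt variable regions carrying direct-repeat seeds, single-nucleotide variants, half-site ablations and random human genomic background sequences. Binding z-scores, from regression-normalized fluorescence, use the random background probes as reference.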
Sequence AAATGTAGGTTATCGGGTCATTCAGTTTGCGCAT showed a PBM binding z-score of 8.08.

For the sequence TCTTGTAGATCAACAGGAGGTAAAGAAAGATCGA, the PBM binding z-score was 1.4.

The sequence CCTTACGGGTCACGAGGTTATGGCACGACGAGCG yielded a PBM binding z-score of 3.69.

CCTCGGAGGACAGAAGATCAGAGCTGTCCGCTTT: the PBM binding z-score was -0.304.

On to TTACCAAGGCGAGCTGAGGTCGTTGATCCAACTC, for which the PBM binding z-score was found to be 0.105.

Sequence TCTAGTAGATCAGCAGGTTAAGAAAGCTGGCCAA displayed a PBM binding z-score of 1.99.

Sequence GCGACTGGGGCATCAGCAGGTTACGATAACTTAA registered a PBM binding z-score of 3.75.

In turn, CGAACTAGGTCATCCAGGACAGTAAATACATTGA gave a PBM binding z-score of 7.97.

The sequence ACTATTAGTTGAGACGAAGGCAACCGATAGGTTG returned a PBM binding z-score of -0.511.

In turn, TCGAGTTGGTTAGTCGGGGCATTCAGCCAACATA came in with a PBM binding z-score of 0.597.

Sequence TAGCCTAGGTCATTCAGGGGCCTGTATAGAAAGC yielded a PBM binding z-score of 1.43.

Consider TAGCCAAGGTCATGGGCCAGTATACCACGCGAAC, for which the PBM binding z-score was determined as 1.56.

Sequence TCTAGTTGGGCACGGAGGTCACACACGACGGGTA registered a PBM binding z-score of 1.69.

For the sequence ATCTCTAGGTAAAGTACAGTGAAAGATCGATAGA, the PBM binding z-score is 2.11.

Sequence GTACCAAGATGAATAGGTCGTTGATGAGTAGGCG registered a PBM binding z-score of -0.366.

In turn, CGAACTAGGTCCGAACAGGACAGTGAAGGATGAT came in with a PBM binding z-score of 1.53.

As to CTCGAAAGGTCGTTCTCAGGTGAGTATACCAAAC, the PBM binding z-score is 0.679.

As to CAAACTAAGTCAAGGTCAAAGTCGGTTTGTGCCA, the PBM binding z-score amounted to 2.53.

Consider GTTGCTAGGTCAGGTTGGTCAGCTAACGGGTACG, for which the PBM binding z-score stood at 2.88.

CCAACGAGGGCATGAGTTGATAGCAAATGCCGAT showed a PBM binding z-score of 1.66.

TCTTGTAGATCGGCAGGTTAAGAAAGCTGGCCAA yielded a PBM binding z-score of 1.25.

In turn, TCGAGTAGGTTAGGGGCATTCAAAATGGCGTCGA registered a PBM binding z-score of 2.11.

Source of the values: the supplement of paper PMC6555819.
